For 35 molecules, Potency results are on record in PubChem BioAssay (NCATS).

Values joined by “and” are separate entries in the source; they are usually repeats but may differ in a detail not shown here. Identical values can stand only once. Records with an inconclusive call do not appear. A structure can be active in one record and inactive in another. Active and inactive are the calls of the source. Unless noted, calls follow the shape of the dose curve; as a rule, active = well fitted curve in the direction sought with a large enough effect in the repeat runs; inconclusive = weak or mixed curves; inactive = no such curve, though single readings can be large; an effect the other way counts as inactive or inconclusive.
Potency is read from the fitted curve at half-maximal effect.

Chain of N-terminal Xaa-Pro-Lys N-methyltransferase 1 (Homo sapiens) (Q9BV86 whole entry, looked up): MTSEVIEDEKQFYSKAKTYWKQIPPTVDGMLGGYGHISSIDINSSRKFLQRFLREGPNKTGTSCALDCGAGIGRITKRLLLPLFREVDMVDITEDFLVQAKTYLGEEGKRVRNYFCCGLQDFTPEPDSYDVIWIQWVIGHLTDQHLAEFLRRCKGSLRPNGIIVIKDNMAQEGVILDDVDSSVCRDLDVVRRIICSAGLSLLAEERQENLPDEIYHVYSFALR

The first experiment deals with Cytochrome P450 2C9 (Homo sapiens) (UniProt P11712). The experiment is described as follows: Cytochrome P450 family 2 subfamily C member 9 (CYP2C9) small molecule antagonists: luciferase biochemical (cell-free) qHTS assay (AID 1645842). Also: nearly all actives have a fitted effect of over 55% in size. Conditions: P450-Glo CYP2C9 enzyme assay, luciferin luminescence; series mostly up to 57.4 µM. The method, boiled down: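 Luminescence, after 20 min with luciferin detection reagent, reflected CYP2C9 turnover during a 1 h NADPH-driven reaction at 37C. Enzyme-substrate mix contained 0.4% bovine serum albumin and was preincubated with compound 10 min at room temperature.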
Chain of Cytochrome P450 2C9 (Homo sapiens) (P11712 whole entry, looked up): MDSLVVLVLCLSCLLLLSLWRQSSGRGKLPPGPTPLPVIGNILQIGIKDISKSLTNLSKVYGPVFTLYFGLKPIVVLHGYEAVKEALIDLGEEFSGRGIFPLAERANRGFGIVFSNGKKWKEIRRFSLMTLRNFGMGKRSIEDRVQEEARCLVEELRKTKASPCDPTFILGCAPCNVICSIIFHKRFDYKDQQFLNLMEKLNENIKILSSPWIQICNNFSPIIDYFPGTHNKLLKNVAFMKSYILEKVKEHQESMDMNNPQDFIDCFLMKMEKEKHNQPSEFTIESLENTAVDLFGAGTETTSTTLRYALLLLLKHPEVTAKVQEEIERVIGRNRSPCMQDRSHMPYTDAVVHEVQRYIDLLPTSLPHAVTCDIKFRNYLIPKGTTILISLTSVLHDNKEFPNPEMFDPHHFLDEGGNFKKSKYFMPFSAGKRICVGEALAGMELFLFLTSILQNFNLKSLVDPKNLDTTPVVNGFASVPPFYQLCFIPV
On the technique in general: Quantitative high-throughput screening tests each substance at several concentrations.
As to `CCn1c(C(=O)N(C2CC2)C2CC2)cc2c3c(ncn3C)c(Nc3cc(C)n(C)n3)nc21`, the Potency is 7.56 µM (active).

For `CCOC(=O)C1=C(N)Oc2ccc(Br)cc2C1C(C#N)C(=O)OCC` (stereo not given), the Potency is 6.01 µM (active) and 12 µM (active) and 10.7 µM (active).

For the molecule `O=C(CCN1CCN(C(=O)OCc2cc(Cl)cc(Cl)c2)CC1)c1ccc2[nH]c(=O)oc2c1`, the Potency was 7.56 µM (active).

On to `CN[C@@H](C)C(=O)N[C@H]1CN(C(=O)CC(C)C)CC[C@H]2CC[C@@H](C(=O)NC(c3ccccc3)c3ccccc3)N2C1=O`, for which the Potency result is “inactive”.

Regarding `Cc1ccc(Nc2cc(-c3cccc(N4C(=O)c5ccccc5C4=O)c3)ncn2)cc1NS(C)(=O)=O`, the Potency was 1.07 µM (active).

In the case of `COc1cc2c(cc1OC)CN(CCc1ccc(NC(=O)c3cc(OC)c(OC)cc3NC(=O)c3cnc4ccccc4c3)cc1)CC2`, the Potency result is “inactive”.

With `OC[C@@H](O)[C@H](O)[C@H](O)[C@@H](O)CO`, the Potency result was “inactive”.

As to `CC(C)(Cc1ccc2ccccc2c1)NC[C@@H](O)COc1cccc(Cl)c1C#N`, the Potency is 2.68 µM (active).

With `CS(=O)c1ccc(-c2nc(-c3ccc(F)cc3)c(-c3ccncc3)[nH]2)cc1` (stereo not given), the Potency is 0.952 µM (active).

For the molecule `CCN(CC)CCOC(=O)c1ccc(N)cc1`, the Potency result is “inactive”.

With `COc1cc(NC(=O)c2ccc(-c3ccc(Cl)cc3)o2)cc(OC)c1`, the Potency was 8.49 µM (active).

Consider `O=C(CCCCCCC(=O)Nc1ccccc1)NO`, for which the Potency result was “inactive”.

As for `COc1cc2ncnc(Nc3ccc(F)c(Cl)c3)c2cc1OCCCN1CCOCC1`, the Potency result was “inactive”.

As for `C[N+](C)(C)CC(=O)O`, the Potency result is “inactive”.

Take `CC(C)(C)Cn1c(N)nc2ccc(-c3[nH]c(C(C)(C)C)nc3-c3ccc(F)cc3)nc21`: the Potency was 5.35 µM (active).

As to `O=C1C[C@@H](c2ccc(O)cc2)Oc2cc(O)cc(O)c21`, the Potency is 5.35 µM (active).

Take `NC(=O)c1cccc(-c2cc(Nc3ccc(OC(F)(F)F)cc3)ncn2)c1`: the Potency is 15.1 µM (active).

With `Clc1ccc(Cn2c(CN3CCCC3)nc3ccccc32)cc1`, the Potency was 12.3 µM (active).

As for `c1ccc2c(-c3cnn4cc(-c5ccc(N6CCNCC6)cc5)cnc34)ccnc2c1`, the Potency entry was “inactive”.

Regarding `CC[C@]1(O)C[C@@H]2CN(CCc3c([nH]c4ccccc34)[C@@](C(=O)OC)(c3cc4c(cc3OC)N(C)[C@H]3[C@@](O)(C(=O)OC)[C@H](OC(C)=O)[C@]5(CC)C=CCN6CC[C@]43[C@@H]65)C2)C1`, the Potency entry was “inactive”.

For `CCc1ccc(OCc2ccccc2C(=O)Nc2ccc3nc(C)cc(N)c3c2)cc1`, the Potency is 26.8 µM (active).

As to `C[C@@H](O)[C@H]1C(=O)N2C(C(=O)O)=C(S[C@@H]3CN[C@H](C(=O)N(C)C)C3)[C@H](C)[C@H]12`, the Potency result is “inactive”.

For the molecule `CCOc1ccc(Nc2nc(-c3c(C)nc4ccccn34)cs2)cc1`, the Potency is 13.5 µM (active).

In the case of `CCCCCNC(=O)N1CCC(CN(Cc2ccc(Cl)cc2)Cc2ccc([N+](=O)[O-])s2)C1` (stereo not given), the Potency was 2.68 µM (active).

For `COc1ccc2c(Oc3ccc(NC(=O)c4c(C)n(CC(C)(C)O)n(-c5ccccc5)c4=O)nc3)ccnc2c1`, the Potency was 19 µM (active).

As for `COc1ccc2cc(-c3nc(-c4ccc(S(C)=O)cc4)[nH]c3-c3ccncc3)ccc2c1` (stereo not given), the Potency is 3.38 µM (active).

On to `Cn1c(N2CCCCS2(=O)=O)nc(C(=O)NCc2ccc(F)cc2)c(O)c1=O`, for which the Potency entry was “inactive”.

On to `COc1ccc2c(Oc3ccc(NC(=O)c4c(C)n(CC(C)(C)O)n(-c5ccccc5)c4=O)cc3F)ccnc2c1`, for which the Potency was 23.9 µM (active).

Consider `O=C(O)c1cc(-c2ccccc2)nc2ccccc12`, for which the Potency is 27 µM (active) and inactive.

With `CC1CCC(C(=O)N(c2cc(C#CC(C)(C)C)sc2C(=O)O)C2CCC(O)CC2)CC1` (stereo not given), the Potency entry was “inactive”.

Take `Cc1cccc(Nc2nc(-c3ccncc3)cs2)c1`: the Potency was 0.268 µM (active).

For the molecule `CN(C[C@@H]1COCCO1)S(=O)(=O)Nc1ccc2ccc3ncc(-c4cnn(C)c4)cc3c(=O)c2c1`, the Potency is 0.477 µM (active).

In the case of `COCCOC(=O)C1=C(C)NC2=C(C(=O)CC(c3ccccc3OC)C2)C1c1cccc(O)c1` (stereo not given), the Potency was 1.69 µM (active).

Turning to `Cc1c(NC(=O)c2ccc(C(C)(C)C)cc2)cccc1-c1cn(C)c(=O)c(Nc2ccc(C(=O)N3CCOCC3)cc2)n1`, the Potency was 2.13 µM (active).

Take `O=C(O)c1c(Cl)c(Cl)c(Cl)c(Cl)c1-c1c2cc(I)c(=O)c(I)c-2oc2c(I)c(O)c(I)cc12`: the Potency is 10.7 µM (active).

The next experiment deals with N-terminal Xaa-Pro-Lys N-methyltransferase 1 (Homo sapiens) (UniProt Q9BV86). The experiment is described as follows: Confirmatory qHTS for Inhibitors of N-terminal methyltransferase 1 (NTMT1): MTaseGlo Assay (AID 1645874; active = well fitted curve in the direction sought with a large enough effect; an effect the other way counts as inactive or inconclusive; also: nearly all actives have a fitted effect of over 65% in size). Conditions: NTMT1 enzyme, MTase-Glo SAH luminescence; series mostly up to 100 µM. The method, boiled down:
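qHTS format: NTMT1 125 nM, SAM 100 uM, peptide SPKRIA 1 uM final; 15 min compound preincubation, 30 min reaction at room temperature. MTase-Glo luminescence.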
On to `COc1cc2ncnc(Nc3ccc(F)c(Cl)c3)c2cc1OCCCN1CCOCC1`, for which the Potency was 7.58 µM (active).

With `CC(C)(C)Cn1c(N)nc2ccc(-c3[nH]c(C(C)(C)C)nc3-c3ccc(F)cc3)nc21`, the Potency was 17.8 µM (active).

As for `CCOc1ccc(Nc2nc(-c3c(C)nc4ccccn34)cs2)cc1`, the Potency entry was “inactive”.

On to `Cc1cccc(Nc2nc(-c3ccncc3)cs2)c1`, for which the Potency is 2.82 µM (active).

On to `O=C(O)c1c(Cl)c(Cl)c(Cl)c(Cl)c1-c1c2cc(I)c(=O)c(I)c-2oc2c(I)c(O)c(I)cc12`, for which the Potency is 9.55 µM (active).
